Bioassay records from PubChem BioAssay.
Compounds with a hit are over-represented: about 9.8% of the library has one in this group of screens.
HTT aggregate: inhibitors of mutant huntingtin aggregate formation in PC12 cells. Potency, µM (doses to about 46.1 µM), inactives show at the top dose activity change, negative = inhibition, most hits filed as inhibitors. hit rate 1.1% among 220,000. PC12 HttQ103-GFP aggregates, Acumen cytometry, 40 h. AID 1688; note: potency is the fitted concentration of half-maximal effect; % is set by controls: 0 for no effect and ±100 for the full control effect; nearly all actives have a fitted effect of over 60% in size
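PC12 cells with ecdysone-inducible HTT exon1 Q103-GFP, induced by 100 nM tebufenozide, given compounds in a concentration series. GFP aggregates (1–25 um, 6 SD above background) counted in lysates by laser-scanning cytometry, 488 nm excitation.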
JMJD2E inh: JMJD2E (human) inhibition. Potency, µM (titrated, usually from 57.1 µM), for inactives: at the highest dose activity change, negative = inhibition, most hits filed as inhibitors. hit rate 1.6% among 230,000. JMJD2E catalytic domain, FDH-coupled NADH fluorescence (FDH is formaldehyde dehydrogenase). B2RXH2; active = well fitted inhibition curve with a large enough effect, not every such curve was filed as active; inconclusive = small, poorly fitted or top-dose-only effect, or another doubt; inactive = no such curve, though single readings can be large or run the other way;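 note: potency is the fitted concentration of half-maximal effect; 0% = wells with enzyme and -100% = buffer wells without enzyme; nearly all actives have a fitted effect of over 50% in size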
HPGD inh: inhibitors of human 15-hydroxyprostaglandin dehydrogenase (HPGD); P15428; purified HPGD, NADH fluorescence kinetic, PGE2 substrate; Potency, µM, without a hit: at the highest dose activity change, negative = inhibition, most hits filed as inhibitors; hit rate 4.3% among 150,000; AID 894; active = well fitted inhibition curve with a large enough effect, not every such curve was filed as active; inconclusive = small, poorly fitted or top-dose-only effect, or another doubt; inactive = no such curve, though single readings can be large or run the other way; note: potency is the fitted concentration of half-maximal effect; % is set by controls: 0 for no effect and ±100 for the full control effect
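NADH formation kinetics: reaction with 30 uM PGE2 and 1 mM NAD+ (final), 20 nM enzyme, Tris-HCl pH 8 with Tween 20, after 15 min compound preincubation at room temperature. Fluorescence change, last versus first of five reads.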
ALDH1A1 block: inhibitors of human aldehyde dehydrogenase 1A1; Potency, µM (top dose mostly 75.3 µM), without a hit: at the top dose activity, negative = inhibition, most hits filed as inhibitors; Purified ALDH1A1, NADH fluorescence, propionaldehyde substrate; AID 1030; hit rate 7.3% among 220,000; active = well fitted inhibition curve with a large enough effect, not every such curve was filed as active; inconclusive = small, poorly fitted or top-dose-only effect, or another doubt; inactive = no such curve, though single readings can be large or run the other way;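 note: potency is the fitted concentration of half-maximal effect; plate controls were no enzyme wells and a reference inhibitor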
Target sequence (P00352 whole entry, looked up): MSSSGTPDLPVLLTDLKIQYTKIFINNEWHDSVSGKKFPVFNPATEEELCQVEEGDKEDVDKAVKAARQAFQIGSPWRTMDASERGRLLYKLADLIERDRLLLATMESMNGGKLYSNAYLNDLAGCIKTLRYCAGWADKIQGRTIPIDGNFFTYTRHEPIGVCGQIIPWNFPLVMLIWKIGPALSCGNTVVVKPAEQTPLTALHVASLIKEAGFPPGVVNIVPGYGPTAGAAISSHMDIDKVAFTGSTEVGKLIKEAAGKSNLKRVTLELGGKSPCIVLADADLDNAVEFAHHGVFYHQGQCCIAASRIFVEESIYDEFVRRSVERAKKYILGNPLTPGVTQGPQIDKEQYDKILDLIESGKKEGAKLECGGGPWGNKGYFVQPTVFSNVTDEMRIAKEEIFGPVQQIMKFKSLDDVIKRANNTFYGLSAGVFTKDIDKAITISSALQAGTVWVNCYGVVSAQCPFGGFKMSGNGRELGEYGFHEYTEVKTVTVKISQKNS
HTT cytoprotect: cytoprotection in Huntington HTT-Q103 PC12 cell model. PC12 HTT-Q103 induced, cytoprotection, ATP luminescence, 40 h. Potency, µM (highest dose often 56.4 µM), inactives show cytoprotection (ATP increase), most hits filed as activators. hit rate 0.14% among 230,000; note: potency is the fitted concentration of half-maximal effect; % of control where 0% means no effect; nearly all actives have a fitted effect of over 45% in size
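Readout: ATPlite luminescence (ATP level). Model: stable PC12, inducible Htt exon1 Q103-GFP. Inducer: tebufenozide, 100 nM final. Compounds: dose series. No G418 in medium.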
CBFb RUNX1 block: CBF-beta/RUNX1 interaction disruption | Potency, µM (highest dose often 59.8 µM), inactives show at the highest dose activity, negative = inhibition, actives largely listed as inhibitors | 230,000 tested, under 10 active | AlphaScreen CBFb-His/RUNX1-biotin binding, biochemical | AID 1477; note: % of control where 0% means no effect
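CBFb-His/RUNX1-biotin, 30 nM each, preincubated 20 min RT; compound 15 min RT; Ni + streptavidin beads 50 ng each, 90 min RT; AlphaScreen read.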
* hit, by the source's call; ? = inconclusive; . = no result shown; [ ] = another dose, or the depositor's remark. Unless noted, calls come from the whole dose curve; as a rule, active = well fitted curve in the direction sought with a large enough effect; inconclusive = small, poorly fitted or top-dose-only effect, or another doubt; inactive = no such curve, though single readings can be large; an effect the other way counts as inactive or inconclusive.

SMILES	HTT aggregate	JMJD2E inh	HPGD inh	ALDH1A1 block	HTT cytoprotect	CBFb RUNX1 block
Cc1ccc2[nH]c(=O)c(COC(=O)C3CCCCC3)cc2c1	2%[9.22 µM]	?	.	.	14%[10 µM]	-2%
CNC(=O)CSCc1c(F)cccc1Cl	17%	6%	5%	0%	-6%[10 µM]	2%
CC(=NCCCNC1CCCCC1)C1=C(O)CC(C)(C)CC1=O	9%	6%	-4%	28µM*	0%	5%
Cn1c(/C=N/NC(=O)c2ccccc2)nc2ccccc21	?	?	?	?	-8%	-6%
O=c1c2ccccc2nc2n1CC/C2=C/N1CCN(c2cccc(C(F)(F)F)c2)CC1	19%	2%	.	4µM*	-30%[0.074 µM]	3%
Cc1occc1-c1nnc(SCC(=O)Nc2ccccc2)n1CCc1ccccc1	-12%	-5%	-2%	4%	-11%[10 µM]	2%
CCC(C)(C)n1nnnc1CN1CCN(C(c2ccccc2)c2ccccc2)CC1	14µM*	-3%	-12%	25µM*	11%[10 µM]	1%
COc1ccccc1N1C(=O)C2C(c3ccccc3F)NN(C(=O)c3ccc(C)cc3)C2C1=O (stereo not drawn)	5%	2%	?	8%	.	-4%[2.36 µM]
CCOC(=O)c1c(/N=C/c2ccccc2O)sc2c1CCC2	?	-6%	.	-16%	10%[10 µM]	-7%
CCc1cc2cc3c(cc2nc1SCC(=O)N1CCN(C(=O)c2ccco2)CC1)OCO3	-3%[9.22 µM]	-6%	-17%	?	-37%	-7%
COc1cc(/C=N/NS(=O)(=O)c2ccccc2)ccc1OS(=O)(=O)c1ccc(C)cc1	2%	-12%	-19%	7.9µM*	8%[10 µM]	-4%
CCOC(=O)c1c(N)sc(C(=O)Nc2ccccc2F)c1C	.	-24%	.	-3%	.	-2%
CCn1c(CNc2ccc(OC)cc2)nnc1SCC(=O)N1CCCc2ccccc21	25%	1%	-1%	7.1µM*	9%[10 µM]	-1%
CC(=O)NCCc1c[nH]c2ccc(OCC(O)CNC(C)(C)C)cc12 (stereo not drawn)	12%[9.22 µM]	?	.	.	20%[10 µM]	20%
COc1ccc(OC)c(NC(=O)c2cc(S(=O)(=O)NCc3ccco3)ccc2F)c1	13%	8%	?	22µM*	-1%	-15%
C=CCNC(=O)C12CCC(C)(C(=O)[C@H]1Br)C2(C)C (stereo partly drawn)	-4%[9.22 µM]	-2%	.	.	-9%[10 µM]	8%
Cc1cccc(C(=O)Oc2ccccc2C(=O)N2CCOCC2)c1	14%[9.22 µM]	0%	.	.	16%[10 µM]	0%
Cc1c(C(=O)Oc2ccc(-c3cnc4ccccc4n3)cc2)cccc1[N+](=O)[O-]	.	-13%	-26%	?	?	-22%
CCCSC1=C(C#N)C2(CCCCC2)C(C#N)=C(N)N1	1%[9.22 µM]	-20%	.	2µM*	-12%[10 µM]	0%
N[C@H](CO)C(=O)NCC(=O)O	.	.	-3%	-5%[13.5 µM]	-20%[10 µM]	.
C/C(=C\C(=O)Nc1nccs1)c1ccccc1	-9%	-2%	16µM*	-5%	-30%	2%
CCOC(=O)N/N=C1/C[C@@H](O)[C@@H](O)[C@@H]2[C@@H]3C(=O)N(C4CCCCC4)C(=O)[C@H]3CC[C@H]12	.	.	.	-5%[13.5 µM]	-13%[10 µM]	10%[13.1 µM]
O=C1OC(O)C(C(Cl)Cl)=C1Cl (stereo not drawn)	.	.	-8%	20µM*	-56%	10%[21.7 µM]
O=C1CC(Sc2nnc(-c3ccccc3)o2)C(=O)N1c1ccccc1 (stereo not drawn)	?	6%	22µM*	1.8µM*	-93%	9%
O=S(=O)(Cc1ccccc1Cl)CC(O)COc1ccccc1Cl (stereo not drawn)	-2%	2%	11µM*	-4%	1%	0%
COc1ccc(C(=O)NC(=S)Nc2cccc(Cl)c2N2CCOCC2)cc1[N+](=O)[O-]	-3%	-4%	-8%	0.4µM*	-3%	9%
COc1cccc(-n2c(N)c(-c3nc4ccccc4[nH]3)sc2=S)c1	30%	-2%	.	28µM*	-86%	-19%
N#CC1=C(N)SC(N)=C(C#N)C1c1ccoc1	-10%	?	28µM*	20µM*	5%[10 µM]	-16%
O=C(NCc1ccc2c(c1)OCO2)c1nn(-c2ccccc2)c(=O)c2ccccc12	-16%	?	-16%	5.6µM*	-14%[10 µM]	-2%
COc1ccccc1-c1cc(N(C)Cc2ccco2)ncn1	.	.	.	?	-60%	.
